Outcome and AC50 data for 26 molecules are collected here from PubChem BioAssay (EPA / NIEHS).

As a reminder, the AC50 is the concentration at which the activity in the assay is half-maximal.

The structures appear in SMILES notation. “And” between values parts separate entries of the source, which are not always exact repeats. Identical values can stand only once. The source made the active and inactive calls. Rule for the calls: active = hit-call score of the fitted dose curve at least 0.9, where 1 is the maximum; inactive = score below 0.9.

Read-out in one experiment: Interleukin 6 Receptor (IL6R), IL6R (gene 3570)
Kind of experiment: LTEA_HepaRG_IL6R: Life Technologies and Expression Analysis (LTEA) Assay for Interleukin 6 Receptor (IL6R) using HepaRG (AID 2283510).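 For AC50: differentiated human HepaRG liver cells in serum-free induction medium; TaqMan qRT-PCR signal normalized to ACTB GAPDH and POLR2A housekeeping genes.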 Particulars: mRNA level, 48 h; actives raise or lower the signal. Summed up:
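Cells were thawed, plated and cultured 48 h, then medium was changed to serum-free induction medium. Chemicals were added in duplicate (100 uM top, half-log steps, 0.5% DMSO) for 48 h. Lysates were analyzed by qRT-PCR for IL6R expression.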
For `CSC(=O)c1cccc2nnsc12`, the molecule was called inactive.
Same read-out and setting: the same measure for `c1ccc(Nc2ccccc2)cc1`: “inactive”.
On to `CCOC(=O)NCCOc1ccc(Oc2ccccc2)cc1`, for which the concentration at half-maximal activity (AC50) is 20.7 µM (active).
With `CC(C)(c1ccc(O)cc1)c1ccc(O)cc1`, the molecule was called inactive.
Consider `Oc1ccc(C(c2ccc(O)cc2)C(Cl)(Cl)Cl)cc1`, for which the AC50 is 87.8 µM (active).
For the molecule `CCOC(=O)c1ccc(O)cc1`, the molecule was called inactive.
Still for that read-out and setting: to `CCCCCOC(=O)COc1cc(N2C(=O)C3=C(CCCC3)C2=O)c(F)cc1Cl` belongs “inactive”.
Consider `C[C@]12CC[C@@H]3c4ccc(O)cc4C[C@@H](CCCCCCCCCS(=O)CCCC(F)(F)C(F)(F)F)[C@H]3[C@@H]1CC[C@@H]2O` (some centres not stated), for which the half-maximal activity concentration (AC50) was 24.3 µM (active).
`CCCCCCC(C)OC(=O)COc1nc(F)c(Cl)c(N)c1Cl` (configuration not stated): the result was inactive.
For the molecule `N[C@@H](Cc1cc(I)c(Oc2ccc(O)c(I)c2)c(I)c1)C(=O)O`, the concentration at half-maximal activity (AC50) was 40 µM (active).
As to `CCNc1nc(N)nc(Cl)n1`, the molecule was classed as inactive.
Consider `COCCO`, for which the result was inactive.
On the same count and under the same terms, the same measure for `CCN(Cc1c(F)cccc1Cl)c1c([N+](=O)[O-])cc(C(F)(F)F)cc1[N+](=O)[O-]`: “inactive”.
`CN(C)C(=O)Nc1ccc(Cl)c(Cl)c1`: the molecule was classed as inactive.
On the same count and under the same terms, to `CCCCOCCOCCOCc1cc2c(cc1CCC)OCO2` belongs “inactive”; to `CCOC(=O)C(C)Oc1ccc(Oc2cnc3cc(Cl)ccc3n2)cc1` (configuration not stated), “inactive”; to `CCSC(=O)N(CC(C)C)CC(C)C`, “inactive”.
Same read-out and setting: to `COC(=O)CSc1cc(N=c2sc(=O)n3n2CCCC3)c(F)cc1Cl` belongs “inactive”; to `c1ccc2[nH]c(-c3cscn3)nc2c1`, “inactive”; to `CCCCC(CC)COC(=O)c1ccccc1C(=O)O` (configuration not stated), “inactive”.
On the same count and under the same terms, the same measure for `CCOC(=O)C(C)Oc1ccc(Oc2nc3ccc(Cl)cc3o2)cc1` (configuration not stated): “inactive”; for `O=C(c1ccccc1)C1CCCCC1`: “inactive”; for `COc1c(Cl)ccc(Cl)c1C(=O)O`: “inactive”.
`CC(=O)[C@H]1CC[C@H]2[C@@H]3CCC4=CC(=O)CC[C@]4(C)[C@H]3CC[C@]12C`: the AC50 was 50 µM (active).
Consider `CC1(C)C(C=C(Cl)Cl)C1C(=O)OCc1cccc(Oc2ccccc2)c1` (configuration not stated), for which the molecule was called inactive.
Consider `S=C(S)NCCNC(=S)S.[Mn+2].[S-]C([S-])=NCCN=C([S-])[S-].[Zn+2]`, for which the AC50 was 1.55 µM (active) and 1.5 µM (active) and 1.32 µM (active).

Read-out in another experiment: Potassium channel subfamily K member 1 (KCNK1), KCNK1 (gene 3775)
Kind of experiment: LTEA_HepaRG_KCNK1: Life Technologies and Expression Analysis (LTEA) Assay for Potassium channel subfamily K member 1 (KCNK1) using HepaRG (AID 2283511). Particulars: mRNA level, 48 h; actives raise or lower the signal. The gist of the method: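 KCNK1 transcript measured by TaqMan qRT-PCR against three housekeeping genes, after HepaRG cells were treated 48 h with eight half-log concentrations (top 100 uM, 0.5% DMSO). Curves fitted bidirectionally relative to vehicle.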
Turning to `CSC(=O)c1cccc2nnsc12`, the call was inactive.
The same measure, in the same setting: the same measure for `c1ccc(Nc2ccccc2)cc1`: “inactive”; for `CCOC(=O)NCCOc1ccc(Oc2ccccc2)cc1`: “inactive”.
Same read-out and setting: to `CC(C)(c1ccc(O)cc1)c1ccc(O)cc1` belongs “inactive”; to `Oc1ccc(C(c2ccc(O)cc2)C(Cl)(Cl)Cl)cc1`, “inactive”.
Still for that read-out and setting: to `CCOC(=O)c1ccc(O)cc1` belongs “inactive”; to `CCCCCOC(=O)COc1cc(N2C(=O)C3=C(CCCC3)C2=O)c(F)cc1Cl`, “inactive”.
With `C[C@]12CC[C@@H]3c4ccc(O)cc4C[C@@H](CCCCCCCCCS(=O)CCCC(F)(F)C(F)(F)F)[C@H]3[C@@H]1CC[C@@H]2O` (some centres not stated), the half-maximal activity concentration (AC50) is 0.0883 µM (active).
As to `CCCCCCC(C)OC(=O)COc1nc(F)c(Cl)c(N)c1Cl` (configuration not stated), the outcome was inactive.
On the same count and under the same terms, to `N[C@@H](Cc1cc(I)c(Oc2ccc(O)c(I)c2)c(I)c1)C(=O)O` belongs “inactive”; to `CCNc1nc(N)nc(Cl)n1`, “inactive”.
Still for that read-out and setting: to `COCCO` belongs “inactive”.
Still for that read-out and setting: the same measure for `CCN(Cc1c(F)cccc1Cl)c1c([N+](=O)[O-])cc(C(F)(F)F)cc1[N+](=O)[O-]`: “inactive”; for `CN(C)C(=O)Nc1ccc(Cl)c(Cl)c1`: “inactive”; for `CCCCOCCOCCOCc1cc2c(cc1CCC)OCO2`: “inactive”.
Regarding `CCOC(=O)C(C)Oc1ccc(Oc2cnc3cc(Cl)ccc3n2)cc1` (configuration not stated), the outcome was inactive.
For `CCSC(=O)N(CC(C)C)CC(C)C`, the molecule was classed as inactive.
Same read-out and setting: the same measure for `COC(=O)CSc1cc(N=c2sc(=O)n3n2CCCC3)c(F)cc1Cl`: “inactive”.
The same measure, in the same setting: the same measure for `c1ccc2[nH]c(-c3cscn3)nc2c1`: “inactive”.
Same read-out and setting: to `CCCCC(CC)COC(=O)c1ccccc1C(=O)O` (configuration not stated) belongs “inactive”; to `CCOC(=O)C(C)Oc1ccc(Oc2nc3ccc(Cl)cc3o2)cc1` (configuration not stated), “inactive”; to `O=C(c1ccccc1)C1CCCCC1`, “inactive”.
For the molecule `COc1c(Cl)ccc(Cl)c1C(=O)O`, the outcome was inactive.
In the case of `CC(=O)[C@H]1CC[C@H]2[C@@H]3CCC4=CC(=O)CC[C@]4(C)[C@H]3CC[C@]12C`, the AC50 was 56.6 µM (active).
Regarding `CC1(C)C(C=C(Cl)Cl)C1C(=O)OCc1cccc(Oc2ccccc2)c1` (configuration not stated), the molecule was classed as inactive.
Same read-out and setting: to `S=C(S)NCCNC(=S)S.[Mn+2].[S-]C([S-])=NCCN=C([S-])[S-].[Zn+2]` belongs “inactive”.
